Rows were chosen to be rich in hits. Some 4.9% of all compounds tested hit in one or more screens of this group.
Mdm2 MdmX PPI – human Mdm2/MdmX binding inhibition; actives 3% (n = 330,000); O15151+Q00987; SaOS-2 split-luciferase Mdm2/MdmX complementation, luminescence; AID 485346; inhibition, % at 8 µM;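 active = inhibition of at least 50% at 8 µM in the primary screen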
PP1 counter – counter-screen for PP5 inhibitors: inhibitors of human PP1-alpha; actives 0.9% (n = 320,000); inhibition, % at 6.7 µM; AID 2235; purified PP1alpha, OMFP fluorescence;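 active = inhibition above the mean inhibition of all tested compounds plus 3 SD, computed separately for each screening campaign, cut at about 15% in these data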
PP5 primary – PP5 (human) phosphatase inhibition | P53041 | purified PP5c, OMFP substrate fluorescence | inhibition, % at 6.7 µM | actives 0.18% (n = 320,000) | AID 1987;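 active = inhibition above the campaign's mean inhibition across all tested compounds plus 3 SD, cut at about 9.5% in these data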;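 note: 0% = DMSO only and 100% = 100 µM cantharidin control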
Target sequence (P53041 whole entry, looked up): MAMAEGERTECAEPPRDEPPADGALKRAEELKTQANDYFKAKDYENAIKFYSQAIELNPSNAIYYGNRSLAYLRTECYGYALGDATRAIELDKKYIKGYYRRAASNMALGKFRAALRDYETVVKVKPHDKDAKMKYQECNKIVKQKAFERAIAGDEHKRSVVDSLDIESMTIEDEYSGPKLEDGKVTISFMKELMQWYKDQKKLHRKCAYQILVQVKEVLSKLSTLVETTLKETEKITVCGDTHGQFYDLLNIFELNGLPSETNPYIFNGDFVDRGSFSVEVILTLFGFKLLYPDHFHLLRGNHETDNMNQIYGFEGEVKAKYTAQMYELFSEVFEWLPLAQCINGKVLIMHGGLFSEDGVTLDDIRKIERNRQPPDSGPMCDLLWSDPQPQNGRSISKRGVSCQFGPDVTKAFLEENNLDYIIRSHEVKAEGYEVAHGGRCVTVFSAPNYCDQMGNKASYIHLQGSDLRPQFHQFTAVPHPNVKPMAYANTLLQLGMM
Calb FLC – affects C. albicans growth with fluconazole; C. albicans CaCi-2 (fluconazole-resistant clinical isolate) + fluconazole, Alamar Blue growth, 48 h; growth inhibition, % (test concentration not listed); actives 0.57% (n = 300,000);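 active = growth inhibition above about 58% in most replicates, limit read from the data, passing the limit was not always enough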;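 note: all wells also contain fluconazole at 8 µg/ml as a sub-toxic cotreatment; 0% = median of DMSO wells and 100% = median of geldanamycin control wells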
Beta cell apopt – beta cell apoptosis inhibition | actives 0.8% (n = 300,000) | INS-1E cytokine-induced death, ATP luminescence, 48 h; percent of positive-control rescue, neutral wells zero | protection from apoptosis, % (test concentration not listed);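 active = Every replicate reaches about 75%, or at least half do and their mean reaches it too, limit read from the data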;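 note: 0% = cytokine-treated negative control wells and 100% = positive control rescue; higher means more ATP so stronger rescue from cytokine killing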
CSC inhib – blocks cancer stem cells | inhibition, % at 7.5 µM | actives 1.1% (n = 300,000) | cancer stem cell-like cells viability, luminescence; in the data active = inhibition above about 75%; tested in HMLE shEcad cells
Mdm2 MdmX conf – human Mdm2/MdmX binding inhibition, confirmed. actives 55% (n = 10,000). AID 489028. shares compounds with Mdm2 MdmX PPI. inhibition, % at 8 µM. luminescent assay; in the data active = inhibition above about 40%
Full FLuc ctr – counter-screen for Mdm2/MdmX inhibitors: full-length luciferase; shares compounds with Mdm2 MdmX PPI; inhibition, % at 8 µM; actives 77% (n = 6,200); SaOS-2 full-length luciferase counterscreen, luminescence; AID 504607;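 active = mean inhibition at 8 µM reaching about 37%, which flags the compound as non-specific, limit read from the data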;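 note: p53-null SaOS-2 cells with luciferase driven by a doxycycline-inducible promoter; compound on cells about two nights before reading with doxycycline added after day one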
* marks the source's active call; other numbers are inactive results.

Screening CCN(CC)Cc1c(O)ccc2c(=O)c(-c3ccc(Cl)cc3)coc12 returned Mdm2 MdmX PPI 13.1, PP1 counter -6.1, PP5 primary 0.9, Calb FLC 8.8, Beta cell apopt -3.2 and CSC inhib -9.6.
`COC(=O)C1=C(CN2CCCc3ccccc32)NC(=O)NC1c1ccc(F)cc1` (stereo not drawn) gave Mdm2 MdmX PPI 70.3*, PP1 counter 11.9, PP5 primary 2.6, Calb FLC -0.2, Beta cell apopt -4.3, CSC inhib -1.3, Mdm2 MdmX conf 72.0* and Full FLuc ctr 37.5*.
Cc1ccc(NC(=O)CSCC(=O)N(C)CC(=O)Nc2cccc3ccccc23)cc1 was read as Mdm2 MdmX PPI 2.2, PP1 counter -2.6, PP5 primary 4.1, Calb FLC 18.3, Beta cell apopt -6.6 and CSC inhib -1.8.
N#CCCn1cc(/C=C2\NC(=S)N(c3ccccc3)C2=O)c(-c2ccc(-c3ccccc3)cc2)n1 was read as Mdm2 MdmX PPI 63.3*, PP1 counter -1.0, PP5 primary 2.5, Calb FLC -8.6, Beta cell apopt 6.2, CSC inhib -2.2 and Mdm2 MdmX conf 18.6.
For Cc1ccc(O)c(C(=O)CC(=O)c2ccc(C(C)(C)C)cc2)c1 the results were Mdm2 MdmX PPI 18.7, PP1 counter -3.3, PP5 primary 0.3, Calb FLC -2.2, Beta cell apopt 3.4 and CSC inhib 10.1.
Screening CSc1nnc(NC(=O)c2nc(S(=O)(=O)Cc3ccccc3F)ncc2Cl)s1 returned Mdm2 MdmX PPI 100.3*, PP1 counter -0.6, PP5 primary -1.4, Calb FLC -7.0, Beta cell apopt -42.8, CSC inhib inconclusive, Mdm2 MdmX conf 57.1* and Full FLuc ctr 52.1*.
`CC1C(=O)C(C)C(c2ccccc2F)NC1c1ccccc1F` (stereo not drawn) gave Mdm2 MdmX PPI -21.6, PP1 counter -0.1, PP5 primary 1.9, Calb FLC 6.7, Beta cell apopt -4.8 and CSC inhib -9.1.
COc1cccc(-c2nnc3n2N=C(C(C)(C)C)CS3)c1 was read as Mdm2 MdmX PPI 85.0*, PP1 counter -6.2, PP5 primary 2.2, Calb FLC -29.6, Beta cell apopt -48.5, CSC inhib -16.8, Mdm2 MdmX conf 99.0* and Full FLuc ctr 51.2*.
For Cc1cc(C(=O)N/N=C/c2ccc(Cl)c([N+](=O)[O-])c2)c(C)n1-c1ccc(F)cc1 the results were Mdm2 MdmX PPI 95.9*, PP1 counter 4.2, PP5 primary -2.0, Calb FLC 9.0, Beta cell apopt -0.6, CSC inhib 32.0, Mdm2 MdmX conf 82.6* and Full FLuc ctr 44.8*.
Screening CC(OC(=O)c1cc(Br)ccc1O)C(=O)Nc1ccc(S(=O)(=O)N2CCCC2)cc1 (stereo not drawn) returned Mdm2 MdmX PPI 63.3*, PP1 counter 0.9, PP5 primary 2.3, Beta cell apopt 9.5, CSC inhib 20.5, Mdm2 MdmX conf 43.4* and Full FLuc ctr 73.0*.
Screening CCOc1ccc(-n2c(N)c(-c3nc4ccccc4n3C)c3nc4ccccc4nc32)cc1 returned Mdm2 MdmX PPI 62.8*, PP1 counter -0.1, PP5 primary 0.0, Calb FLC 2.4, Beta cell apopt 5.0, CSC inhib -5.5, Mdm2 MdmX conf 58.6* and Full FLuc ctr 65.5*.
`Cc1ccc(Cn2c(O)c(N=NC(=S)Nc3ccccc3F)c3cc(S(=O)(=O)N4CCOCC4)ccc32)cc1` gave Calb FLC 42.1.
Screening COc1ccc(CCNc2nc(C)nc3c2nnn3Cc2ccccc2)cc1 returned Mdm2 MdmX PPI 2.5, PP1 counter -2.0, PP5 primary 1.5, Calb FLC -2.7, Beta cell apopt -2.9 and CSC inhib -6.2.
COc1ccc(-c2n[nH]c3c2CN(C(=O)c2ccc(OC)c(OC)c2)CC3)cc1 was read as Mdm2 MdmX PPI 57.9*, PP1 counter 0.7, PP5 primary 1.9, Calb FLC -7.1, Beta cell apopt 4.3, CSC inhib 40.7, Mdm2 MdmX conf 57.9* and Full FLuc ctr 54.6*.
Screening O=C(Cn1ccc(C(F)(F)F)n1)N/N=C/c1ccc(N2CCOCC2)cc1 returned Mdm2 MdmX PPI 1.3, PP1 counter -1.7, PP5 primary 0.1, Calb FLC -1.0 and CSC inhib 0.5.
Screening COc1ccc(-n2nnnc2CNC(=O)C(=O)c2c[nH]c3ccccc23)cc1 returned Mdm2 MdmX PPI -2.7, PP1 counter -3.7, PP5 primary 2.9, Calb FLC 7.0 and CSC inhib -2.4.
Screening O=C(CC(CC(=O)c1ccc(Br)cc1)c1cccnc1)c1ccc(Br)cc1 returned Mdm2 MdmX PPI 6.4, PP1 counter 0.1, PP5 primary -0.6, Calb FLC 1.5, Beta cell apopt -4.7 and CSC inhib 3.2.
For Clc1ccccc1CN(Cc1ccccc1)c1ncnc2nc[nH]c12 the results were Mdm2 MdmX PPI 8.8, PP1 counter 8.0, PP5 primary 3.6, Calb FLC 6.4, Beta cell apopt -3.2 and CSC inhib 50.8.
Cc1nc2c3cc(F)ccc3n(CCN3CCCCC3)c2s1 was read as Mdm2 MdmX PPI 55.6*, PP1 counter -2.3, PP5 primary -2.7, Calb FLC 4.2, Beta cell apopt 60.5, CSC inhib 64.6, Mdm2 MdmX conf 56.1* and Full FLuc ctr 68.2*.
`COc1ccc(CNC(=O)CN(Cc2ccccc2)C(=O)CCC(=O)Nc2ccccn2)cc1` gave Mdm2 MdmX PPI -4.5, PP1 counter 2.3, PP5 primary -0.5, Calb FLC -2.4, Beta cell apopt -4.5 and CSC inhib -6.3.
For O=C(NCCCN1CCCC1)c1ccc2c(Cl)c3c(nc2c1)CCCC3 the results were Mdm2 MdmX PPI 71.7*, PP1 counter -0.8, PP5 primary -2.8, Calb FLC 18.9, Beta cell apopt -0.8, CSC inhib 7.4, Mdm2 MdmX conf 50.7* and Full FLuc ctr 44.8*.
COc1ccc(OC)c(Nc2c3c(nc4ccccc24)CCC3)c1 was read as Mdm2 MdmX PPI 50.6*, PP1 counter -0.6, PP5 primary 2.6, Calb FLC 7.0, Beta cell apopt 13.5, CSC inhib 57.4, Mdm2 MdmX conf 62.0* and Full FLuc ctr 78.6*.
`C/C(=N\Nc1cc(-c2ccccc2)nc(-c2ccccc2)n1)c1ccc(O)c(C)c1` gave Mdm2 MdmX PPI 53.3*, PP1 counter 0.7, PP5 primary 3.5, Calb FLC -4.4, Beta cell apopt 17.1 and Mdm2 MdmX conf 6.5.

Screens: PubChem BioAssay, several laboratories
